Results filed as inconclusive are left out. The source made the active and inactive calls. Rule for the calls, unless noted: active = hit-call score of the fitted dose curve at least 0.9, where 1 is the maximum; inactive = score below 0.9.
Assays:
[1] = target: Estrogen receptor (Homo sapiens) (UniProt P03372); test: OT_ERa_GFPERaERE_0120: Odyssey Thera (OT) 2-hour HeLa Transcription Induction Assay for Estrogen Receptor (AID 2283382; active = hit-call score of the fitted dose curve at least 0.9, where 1 is the maximum)
Estrogen receptor (Homo sapiens), sequence (P03372 whole entry, looked up): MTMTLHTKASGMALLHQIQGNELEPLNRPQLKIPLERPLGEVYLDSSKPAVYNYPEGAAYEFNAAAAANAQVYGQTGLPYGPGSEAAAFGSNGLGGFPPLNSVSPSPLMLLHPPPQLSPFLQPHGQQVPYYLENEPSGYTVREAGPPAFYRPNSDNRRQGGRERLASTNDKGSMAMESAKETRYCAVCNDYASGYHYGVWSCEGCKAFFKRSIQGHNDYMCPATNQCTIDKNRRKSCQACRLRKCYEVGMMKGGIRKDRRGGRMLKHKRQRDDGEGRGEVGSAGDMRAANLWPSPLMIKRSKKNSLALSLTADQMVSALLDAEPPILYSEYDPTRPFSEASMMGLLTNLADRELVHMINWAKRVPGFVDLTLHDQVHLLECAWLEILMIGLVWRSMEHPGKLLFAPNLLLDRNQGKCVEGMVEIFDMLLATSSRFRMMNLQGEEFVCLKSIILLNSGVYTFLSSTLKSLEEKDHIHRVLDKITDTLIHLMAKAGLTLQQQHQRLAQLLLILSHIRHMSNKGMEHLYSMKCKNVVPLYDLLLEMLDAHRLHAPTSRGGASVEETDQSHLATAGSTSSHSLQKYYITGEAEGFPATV
In short: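 HeLa, 384-well, 2 h chemical exposure; GFP reporter induction (ERE), fluorescence microscopy; high content image analysis; positive fitting direction vs DMSO.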

[2] = target: Bile acid receptor (Homo sapiens) (UniProt Q96RI1); test: OT_FXR_FXRSRC1_0480: Odyssey Thera (OT) 8-hour HEK293T Protein-Complementation Assay for Farnesoid X receptor/SRC-1 Co-activator (AID 2283383; active = hit-call score of the fitted dose curve at least 0.9, where 1 is the maximum)
Bile acid receptor (Homo sapiens), sequence (Q96RI1 whole entry, looked up, the tested form may be a part): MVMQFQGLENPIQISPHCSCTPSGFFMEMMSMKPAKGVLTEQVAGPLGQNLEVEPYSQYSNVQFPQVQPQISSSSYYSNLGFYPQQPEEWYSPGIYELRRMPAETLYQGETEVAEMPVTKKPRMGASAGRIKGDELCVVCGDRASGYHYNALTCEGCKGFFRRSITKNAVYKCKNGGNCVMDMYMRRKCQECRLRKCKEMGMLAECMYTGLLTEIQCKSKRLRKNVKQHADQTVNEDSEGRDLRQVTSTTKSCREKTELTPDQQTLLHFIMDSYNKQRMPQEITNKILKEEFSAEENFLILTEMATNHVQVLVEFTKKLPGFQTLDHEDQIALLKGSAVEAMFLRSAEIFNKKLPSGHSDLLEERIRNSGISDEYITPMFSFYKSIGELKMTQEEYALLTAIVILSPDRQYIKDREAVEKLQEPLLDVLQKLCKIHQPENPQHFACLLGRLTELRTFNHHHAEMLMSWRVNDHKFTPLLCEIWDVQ
In short: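 Human kidney HEK293T cells carried FXR/SRC-1 fragment-complementation constructs. Compounds were added and incubated 8 h. Reporter reassembly upon receptor–co-activator interaction was then quantified by fluorescence, with curves fitted in the positive direction relative to DMSO.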

[3] = target: Bile acid receptor (Homo sapiens) (UniProt Q96RI1); test: OT_FXR_FXRSRC1_1440: Odyssey Thera (OT) 24-hour HEK293T Protein-Complementation Assay for Farnesoid X receptor/SRC-1 Co-activator (AID 2283384; active = hit-call score of the fitted dose curve at least 0.9, where 1 is the maximum)
In short: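 Compounds are applied to human kidney HEK293T cells expressing bait and prey fused to reporter protein fragments; after 24 h, reconstituted reporter fluorescence is measured. Activity is fitted as signal gain over DMSO.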

[4] = target: Retinoic acid receptor RXR-alpha (Homo sapiens) (UniProt P19793); test: OT_NURR1_NURR1RXRa_1440: Odyssey Thera (OT) 24-hour HEK293T Protein Complementation Assay for Nurr1/retinoid X receptor (RXR) (AID 2283386; active = hit-call score of the fitted dose curve at least 0.9, where 1 is the maximum)
Retinoic acid receptor RXR-alpha (Homo sapiens), sequence (P19793 whole entry, looked up, the tested form may be a part): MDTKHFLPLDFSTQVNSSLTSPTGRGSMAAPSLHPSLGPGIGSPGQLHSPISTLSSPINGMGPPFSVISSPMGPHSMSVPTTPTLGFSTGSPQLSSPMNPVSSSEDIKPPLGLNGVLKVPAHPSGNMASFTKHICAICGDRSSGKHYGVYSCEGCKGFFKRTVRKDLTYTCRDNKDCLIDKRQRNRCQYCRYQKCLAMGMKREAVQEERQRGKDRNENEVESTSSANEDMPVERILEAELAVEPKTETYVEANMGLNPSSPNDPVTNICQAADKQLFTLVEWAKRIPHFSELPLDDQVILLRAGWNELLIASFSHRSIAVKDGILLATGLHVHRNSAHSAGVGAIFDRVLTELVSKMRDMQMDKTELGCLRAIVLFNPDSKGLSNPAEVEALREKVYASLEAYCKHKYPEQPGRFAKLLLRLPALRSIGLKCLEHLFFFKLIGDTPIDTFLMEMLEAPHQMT
In short: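 Interaction of Nurr1 with RXRα brings fused reporter fragments together in human HEK293T cells, restoring a functional reporter. Fluorescence intensity is measured 24 h after chemical treatment, and values are analysed in the positive direction against DMSO.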

[5] = target: Peroxisome proliferator-activated receptor gamma (Homo sapiens) (UniProt P37231); test: OT_PPARg_PPARgSRC1_0480: Odyssey Thera (OT) 8-hour Protein-Complementation Assay for Peroxisome Proliferator-activated Receptor Gamma / SRC-1 Co-activator (AID 2283387; active = hit-call score of the fitted dose curve at least 0.9, where 1 is the maximum;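 note: nuclear to cytoplasmic split Venus YFP fluorescence ratio reporting PPARg SRC-1 interaction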)
Peroxisome proliferator-activated receptor gamma (Homo sapiens), sequence (P37231 whole entry, looked up, the tested form may be a part): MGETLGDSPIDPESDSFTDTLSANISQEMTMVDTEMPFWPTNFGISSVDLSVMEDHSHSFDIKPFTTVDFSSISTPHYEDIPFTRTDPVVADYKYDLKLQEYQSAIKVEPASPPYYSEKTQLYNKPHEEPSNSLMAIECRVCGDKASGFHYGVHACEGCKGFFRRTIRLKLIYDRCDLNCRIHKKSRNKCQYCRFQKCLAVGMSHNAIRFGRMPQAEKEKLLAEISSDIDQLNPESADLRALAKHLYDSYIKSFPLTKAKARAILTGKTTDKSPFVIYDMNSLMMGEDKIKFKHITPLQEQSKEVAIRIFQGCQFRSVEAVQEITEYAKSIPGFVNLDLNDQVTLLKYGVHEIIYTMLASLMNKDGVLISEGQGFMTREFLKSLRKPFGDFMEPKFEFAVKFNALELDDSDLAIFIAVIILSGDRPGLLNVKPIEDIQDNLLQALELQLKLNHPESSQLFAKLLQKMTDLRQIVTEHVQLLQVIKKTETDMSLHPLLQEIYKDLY
In short: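 Protein-fragment complementation in HEK293T: Venus YFP halves (residues 1-158, 159-239, mutated to IFP1/IFP2) fused to PPARg/SRC-1. 8 h exposure; N/C ratio at 488 nm; DMSO negative control.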

[6] = target: Peroxisome proliferator-activated receptor gamma (Homo sapiens) (UniProt P37231); test: OT_PPARg_PPARgSRC1_1440: Odyssey Thera (OT) 24-hour Protein-Complementation Assay for Peroxisome Proliferator-activated Receptor Gamma/ SRC-1 Co-activator (AID 2283388; active = hit-call score of the fitted dose curve at least 0.9, where 1 is the maximum;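 note: nuclear to cytoplasmic ratio of reconstituted Venus YFP fluorescence in fixed imaged cells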)
In short: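 Protein-fragment complementation between PPARg and coactivator SRC-1 was measured by fluorescence imaging in transiently transfected HEK293T cells after 24 h treatment. Signal was quantified as N/C ratio in the 488 nm channel, with DMSO as negative control.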

[7] = CEETOX_H295R_OHPREG: CeeTox H295R High-throughput Steroidogenesis Assay for OH-Pregnenolone (OHPREG) (AID 2283434); details: actives raise or lower the signal
In short: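 Hormone levels in spent medium were measured by tandem mass spectrometry following liquid-liquid extraction. Cells (H295R) had been forskolin-stimulated (10 uM, 48 h) before a 48 h chemical exposure at 0.1% DMSO, with activity fitted in both directions against DMSO.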

[8] = CEETOX_H295R_OHPROG: CeeTox H295R High-throughput Steroidogenesis Assay for OH-Progesterone (OHPROG) (AID 2283435); details: actives raise or lower the signal;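 for AC50: 17alpha-hydroxyprogesterone secreted into medium measured by HPLC-MS/MS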
In short: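 H295R, 10 uM forskolin prestim 48 h; cmpd in 0.1% DMSO 48 h; medium MTBE-extracted, HPLC-MS/MS for OH-progesterone; 7-pt std curve; bidirectional fit vs DMSO; MTT viability, chemicals diluted until viability >/=70%.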

[9] = CEETOX_H295R_ESTRADIOL: CeeTox H295R High-throughput Steroidogenesis Assay for Estradiol (AID 2283440); details: actives raise or lower the signal;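 note: estradiol secreted into medium quantified by LC-MS/MS after dansyl derivatisation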
In short: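 Estradiol secreted into the medium was measured by tandem mass spectrometry after liquid-liquid extraction and dansylation. Human H295R cells had been forskolin-primed (10 uM, 48 h) before a 48 h chemical exposure with 0.1% DMSO.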

[10] = CEETOX_H295R_ESTRONE: CeeTox H295R High-throughput Steroidogenesis Assay for Estrone (AID 2283441); details: actives raise or lower the signal;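 note: estrone secreted into medium measured by LC-MS/MS after dansyl derivatization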
In short: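 H295R cells prestimulated 48 h with 10 uM forskolin, then exposed 48 h to chemicals in 0.1% DMSO final; estrone in medium extracted with MTBE, dansyl-derivatized, quantified by HPLC-MS/MS; bidirectional fitting versus DMSO, viability by MTT.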

[11] = CEETOX_H295R_PROG: CeeTox H295R High-throughput Steroidogenesis Assay for Progesterone (PROG) (AID 2283442); details: actives raise or lower the signal;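 for AC50: human H295R adrenal cells primed with 10 µM forskolin before dosing; progesterone secreted into medium by H295R cells measured by HPLC-MS/MS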
In short: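 Steps: seed H295R cells and let them adhere overnight; prime 48 h with 10 uM forskolin; dose with compound in DMSO at 0.1% final for 48 h; extract medium steroids with MTBE; measure progesterone by LC-MS/MS. MTT viability was run in the same wells.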

[12] = read-out: Tumor necrosis factor receptor superfamily member 6 (Homo sapiens) (UniProt P25445); test: LTEA_HepaRG_FAS: Life Technologies and Expression Analysis (LTEA) Assay for Fas cell surface death receptor (FAS) using HepaRG (AID 2283447); details: mRNA level, 48 h; actives raise or lower the signal
In short: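 FAS transcript level was measured by TaqMan qRT-PCR against three housekeeping genes after 48 h chemical exposure. Cells were HepaRG, 0.5% DMSO vehicle, with a top concentration of 100 uM and half-log dilutions over eight points, in duplicate.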

[13] = read-out: Fatty acid synthase (Homo sapiens) (UniProt P49327); test: LTEA_HepaRG_FASN: Life Technologies and Expression Analysis (LTEA) Assay for Fatty Acid Synthase (FASN) using HepaRG (AID 2283448); details: mRNA level, 48 h; actives raise or lower the signal
In short: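 FASN expression changes, up or down relative to 0.5% DMSO, were measured by qRT-PCR in human HepaRG cells after 48 h treatment with chemicals at eight concentrations (half-log steps from 100 uM).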

[14] = read-out: Cyclin Dependent Kinase Inhibitor 1A (CDKN1A), CDKN1A (gene 1026); test: LTEA_HepaRG_CDKN1A: Life Technologies and Expression Analysis (LTEA) Assay for Cyclin Dependent Kinase Inhibitor 1A (CDKN1A) using HepaRG (AID 2283450); details: mRNA level, 48 h; actives raise or lower the signal
In short: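 Read-out is CDKN1A mRNA by TaqMan qRT-PCR, normalized to three housekeeping genes and fitted in both directions against the DMSO baseline. Human HepaRG cells were treated 48 h with test chemicals up to 100 uM in half-log steps, 0.5% DMSO.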

[15] = read-out: Cyclin D1 (CCND1), CCND1 (gene 595); test: LTEA_HepaRG_CCND1: Life Technologies and Expression Analysis (LTEA) Assay for Cyclin D1 (CCND1) using HepaRG (AID 2283451); details: mRNA level, 48 h; actives raise or lower the signal
In short: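 HepaRG plated 48 h, medium switched to serum-free induction medium, chemicals added in duplicate (top 100 uM, half-log steps, 0.5% DMSO) for 48 h, cells lysed, RNA measured by TaqMan qRT-PCR.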

[16] = read-out: catalase (CAT), CAT (gene 847); test: LTEA_HepaRG_CAT: Life Technologies and Expression Analysis (LTEA) Assay for catalase (CAT) using HepaRG (AID 2283452); details: mRNA level, 48 h; actives raise or lower the signal;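 for AC50: TaqMan qRT-PCR signal normalized to ACTB GAPDH and POLR2A housekeeping genes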
In short: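 Expression of CAT was quantified by TaqMan qRT-PCR with ACTB/GAPDH/POLR2A normalization after 48 h chemical exposure of HepaRG. Eight-point half-log series, top 100 uM, in 0.5% DMSO; gain or loss fitted against vehicle.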

[17] = CEETOX_H295R_ANDR: CeeTox H295R High-throughput Steroidogenesis Assay for Androstenedione (ANDR) (AID 2283436); details: actives raise or lower the signal;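 note: human H295R adrenal cells exposed for 48 h with androstenedione measured in medium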
In short: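 Read-out is androstenedione secreted into medium, measured by tandem mass spectrometry after liquid-liquid extraction. Cells were H295R, dosed for 48 h per modified OECD 456; activity fitted in both directions relative to DMSO.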

[18] = CEETOX_H295R_CORTIC: CeeTox H295R High-throughput Steroidogenesis Assay for Corticosterone (CORTIC) (AID 2283437); details: actives raise or lower the signal;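 note: corticosterone secreted into medium quantified by mass spectrometry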
In short: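 Corticosterone secreted into medium is measured by reverse-phase HPLC with tandem MS following liquid-liquid extraction. Cells are forskolin-stimulated (10 uM, 48 h) before 48 h test exposure; activity fitted in both directions against DMSO.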

[19] = CEETOX_H295R_CORTISOL: CeeTox H295R High-throughput Steroidogenesis Assay for Cortisol (AID 2283438); details: actives raise or lower the signal;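 note: cortisol secreted into medium quantified by LC-MS/MS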
In short: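 Forskolin 10 uM 48 h prestim → test cmpd in DMSO (0.1% final) 48 h → medium MTBE-extracted → LC-MS/MS cortisol vs 7-pt std curve. Gain/loss of signal fitted vs DMSO. MTT viability in same wells.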

[20] = CEETOX_H295R_DOC: CeeTox H295R High-throughput Steroidogenesis Assay for DOC (AID 2283439); details: actives raise or lower the signal
In short: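 Readout: 11-deoxycorticosterone in culture medium by reverse-phase C18 HPLC with ESI+ tandem MS after MTBE extraction. Cells: H295R, forskolin-primed (10 uM, 48 h), chemical-treated 48 h; DMSO 0.1% final. Activity fitted bidirectionally versus DMSO.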

Measured: AC50

Fatty acid synthase (Homo sapiens), sequence (P49327 whole entry, looked up): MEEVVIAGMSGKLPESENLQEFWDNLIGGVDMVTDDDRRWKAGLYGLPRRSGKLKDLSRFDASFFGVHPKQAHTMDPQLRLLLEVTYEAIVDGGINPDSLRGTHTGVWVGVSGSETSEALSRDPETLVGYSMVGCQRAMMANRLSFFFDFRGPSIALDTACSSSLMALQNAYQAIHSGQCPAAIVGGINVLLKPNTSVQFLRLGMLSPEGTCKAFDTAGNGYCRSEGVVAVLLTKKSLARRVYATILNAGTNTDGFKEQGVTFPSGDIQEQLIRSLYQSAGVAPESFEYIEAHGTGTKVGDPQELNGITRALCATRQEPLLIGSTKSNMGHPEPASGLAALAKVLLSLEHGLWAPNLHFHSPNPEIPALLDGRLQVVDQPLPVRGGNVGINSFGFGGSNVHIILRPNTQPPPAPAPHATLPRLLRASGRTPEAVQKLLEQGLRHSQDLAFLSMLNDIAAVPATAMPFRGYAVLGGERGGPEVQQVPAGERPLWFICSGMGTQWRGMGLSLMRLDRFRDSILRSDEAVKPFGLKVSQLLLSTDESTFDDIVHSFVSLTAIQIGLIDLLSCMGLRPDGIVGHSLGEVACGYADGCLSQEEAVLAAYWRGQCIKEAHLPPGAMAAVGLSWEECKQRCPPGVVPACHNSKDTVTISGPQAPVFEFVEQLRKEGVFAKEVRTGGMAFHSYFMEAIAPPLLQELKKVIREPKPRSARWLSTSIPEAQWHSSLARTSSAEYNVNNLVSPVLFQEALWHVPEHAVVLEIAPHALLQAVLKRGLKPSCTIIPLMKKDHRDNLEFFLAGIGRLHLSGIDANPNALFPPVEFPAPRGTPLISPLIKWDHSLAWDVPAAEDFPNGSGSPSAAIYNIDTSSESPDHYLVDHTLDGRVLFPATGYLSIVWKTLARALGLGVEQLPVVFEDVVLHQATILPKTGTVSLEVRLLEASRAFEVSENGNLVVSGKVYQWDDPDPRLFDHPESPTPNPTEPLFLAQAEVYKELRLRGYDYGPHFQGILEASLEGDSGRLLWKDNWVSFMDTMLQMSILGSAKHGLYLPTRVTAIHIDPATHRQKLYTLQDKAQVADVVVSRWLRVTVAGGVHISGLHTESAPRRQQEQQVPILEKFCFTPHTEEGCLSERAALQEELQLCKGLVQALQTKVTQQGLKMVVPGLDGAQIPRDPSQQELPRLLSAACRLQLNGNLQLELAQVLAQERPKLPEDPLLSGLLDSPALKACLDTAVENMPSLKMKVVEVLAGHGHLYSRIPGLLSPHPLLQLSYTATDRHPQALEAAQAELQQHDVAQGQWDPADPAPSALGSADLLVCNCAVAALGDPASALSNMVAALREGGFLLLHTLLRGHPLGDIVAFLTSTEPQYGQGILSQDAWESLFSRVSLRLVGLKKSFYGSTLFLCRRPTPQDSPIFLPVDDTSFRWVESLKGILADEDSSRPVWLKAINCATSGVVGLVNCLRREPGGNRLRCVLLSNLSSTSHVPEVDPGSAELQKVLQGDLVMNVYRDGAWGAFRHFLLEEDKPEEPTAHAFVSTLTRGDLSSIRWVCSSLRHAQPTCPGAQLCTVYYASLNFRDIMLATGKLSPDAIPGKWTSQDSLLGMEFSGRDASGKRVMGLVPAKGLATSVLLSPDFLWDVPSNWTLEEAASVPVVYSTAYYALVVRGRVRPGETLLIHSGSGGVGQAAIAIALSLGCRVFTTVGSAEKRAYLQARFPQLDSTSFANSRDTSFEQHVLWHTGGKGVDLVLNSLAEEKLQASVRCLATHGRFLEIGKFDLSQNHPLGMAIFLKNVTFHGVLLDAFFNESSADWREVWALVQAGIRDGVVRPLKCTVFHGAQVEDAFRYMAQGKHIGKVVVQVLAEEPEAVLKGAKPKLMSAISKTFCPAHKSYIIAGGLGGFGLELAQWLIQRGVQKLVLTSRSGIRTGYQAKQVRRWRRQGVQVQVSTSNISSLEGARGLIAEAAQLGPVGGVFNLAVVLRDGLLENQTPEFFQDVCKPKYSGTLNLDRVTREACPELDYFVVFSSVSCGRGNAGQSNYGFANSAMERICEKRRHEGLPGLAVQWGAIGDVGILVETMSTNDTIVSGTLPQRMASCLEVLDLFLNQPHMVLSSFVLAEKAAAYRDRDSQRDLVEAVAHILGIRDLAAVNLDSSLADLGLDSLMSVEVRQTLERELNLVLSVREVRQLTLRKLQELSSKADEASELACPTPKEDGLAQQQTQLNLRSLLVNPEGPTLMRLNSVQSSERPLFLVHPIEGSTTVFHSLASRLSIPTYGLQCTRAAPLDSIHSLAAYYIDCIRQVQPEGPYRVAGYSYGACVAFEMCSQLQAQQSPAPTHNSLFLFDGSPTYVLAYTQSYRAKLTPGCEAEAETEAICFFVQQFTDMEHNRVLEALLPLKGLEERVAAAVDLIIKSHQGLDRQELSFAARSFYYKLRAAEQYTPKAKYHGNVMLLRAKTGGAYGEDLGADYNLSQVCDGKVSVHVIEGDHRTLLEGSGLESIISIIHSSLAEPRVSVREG

COP(=S)(OC)Oc1ccc([N+](=O)[O-])cc1
active: [2] 36.8 µM | [3] 50 µM | [8] 3.28 µM | [11] 9.85 µM
not listed: [17] | [18] | [19] | [20]
inactive: all other assays above

O=S1OCC2C(CO1)C1(Cl)C(Cl)=C(Cl)C2(Cl)C1(Cl)Cl (stereo unspecified)
active: [2] 39.2 µM | [14] 79.1 µM | [16] 52.3 µM
inactive: [1] | [5] | [6] | [12] | [13] | [15]

C#CCN1C(=O)COc2cc(F)c(N3C(=O)C4=C(CCCC4)C3=O)cc21
not listed: [2] | [3]
inactive: all other assays above

CCCN(CCC)c1c([N+](=O)[O-])cc(C(F)(F)F)cc1[N+](=O)[O-]
active: [2] 30.7 µM
not listed: [9] | [10] | [18] | [19] | [20]
inactive: all other assays above

CN1CSC(=S)N(C)C1
inactive: [1] | [2] | [3] | [5] | [6] | [12] | [13] | [14] | [15] | [16]

CC(C)N(C(=O)COc1nnc(C(F)(F)F)s1)c1ccc(F)cc1
not listed: [16] | [17]
inactive: all other assays above

From PubChem BioAssay (EPA / NIEHS)
